# Laboratory results: PubChem BioAssay AID686970 (National Center for Advancing Translational Sciences (NCATS), 2013)
# Among all 360,000 compounds or so, about 6,000 (1.7%) were called active. About 8% were inconclusive and are not listed. The call rests on the fitted dose curve; in most records, active means well fitted cell-killing curve with a large enough effect; inconclusive means small, poorly fitted or top-dose-only effect, or effect the other way; inactive means flat fitted curve, though single readings scatter. Only a selection was taken, and actives are over-represented in it overall.
# Assay: qHTS for induction of synthetic lethality in tumor cells producing 2HG: qHTS for the HT-1080-NT fibrosarcoma cell line;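 further: NT is the 2HG producing partner of a matched IDH1 knockdown line; nearly all actives have a fitted effect of over 55% in size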;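 on activity, negative = less viability: 0% = DMSO-treated cells and -100% = media-only wells without cells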
# Details: HT-1080-NT fibrosarcoma viability, CellTiter-Glo ATP luminescence, 48 h; series mostly up to 46.1 µM; activity, negative = less viability: at the top concentration
# In short: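 Compounds were tested in concentration-response format on HT-1080-NT cells for 48 hours at 37 degrees C. Cell viability came from CellTiter-Glo luminescence; curves were classified by r2, response magnitude and activity.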
# Potency means the concentration at half of the fitted maximal effect.
SMILES,"activity, negative = less viability",Potency
O=C(O)C1CC(=O)N(Cc2cccnc2)C1 (centres undefined),9.15% (inactive),–
CN(C)CCCOc1ccc(-c2ccc3nccn3c2)cn1,17.2% (inactive),–
Fc1cccc(Cc2c(-c3cccc(Cl)c3)nc3ccc(Br)cn23)c1,-23.5% (inactive),–
O=c1cc(CN2CCCCCCC2)c2c(ccc3ccccc32)o1,22.8% (inactive),–
CC[C@@H]1Cc2cc(O)ccc2C2=C1c1ccc(O)cc1C[C@H]2CC,–,18.4 µM (active)
COc1ccccc1-c1cc2nc(NCc3cccc(Cl)c3)ccn2n1,-2.73% (inactive),–
CCCCn1nnnc1C1(C)CCC(=O)N1Cc1ccc(OC)c(OC)c1 (centres undefined),18% (inactive),–
COc1ccc(CN2C(=O)C(CC(=O)NCc3cccc4ccccc34)CC(C(=O)N3CCOCC3)=C2C)cc1 (centres undefined),-1.78% (inactive),–
CCCCc1ccc(S(=O)(=O)NC(=O)C2(C)CCN2C(=O)c2c(C)noc2C)cc1 (centres undefined),0.469% (inactive),–
CCOC(=O)N1CCN(C(=O)C2CCN(S(=O)(=O)c3cc(Cl)ccc3OCC)CC2)CC1,0% (inactive),–
COc1ccc(-c2cc3c(c4c2ccn4C)C2CCC3C2)cn1 (centres undefined),0.812% (inactive),–
CCC1CCCCN1CCCNC(=O)C1CCC(Cn2c(=O)[nH]c3ccccc3c2=O)CC1 (centres undefined),-3.67% (inactive),–
COC(=O)c1ccc2nc(-c3ccc(Cl)cc3)c(Cc3cccc(F)c3)n2c1,1.35% (inactive),–
CC1CCCC(NC(=O)COC(=O)c2ccccc2C(=O)N(C)C2CCCCC2)C1C (centres undefined),-15.3% (inactive),–
Cc1nnnn1/C(=C\c1ccccc1)C(=O)OCC(=O)N1CC2(C)CC1CC(C)(C)C2 (centres undefined),–,23.1 µM (active)
COc1ccc(NC(=O)CSc2nnnn2-c2cccc(OC)c2)cc1,8.68% (inactive),–
COC(=O)CC1=NN(c2ccccc2)C(=O)C1,9.15% (inactive),–
CC1(C)CCSC(/C=C/c2ccccc2)=N1,–,23.1 µM (active)
COc1ccc(CN2C(=O)C(CC(=O)NC3CCCCC3)CC(C(=O)N3CCOCC3)=C2C)cc1 (centres undefined),11.3% (inactive),–
CC(C)(O)C1=C[N+](=O)CC=C1,0.401% (inactive),–
CC(=O)c1cc(CN2CCC(C(=O)Nc3cccc(-c4cscn4)c3)CC2)cs1,-13.4% (inactive),–
CC(=O)C1C(c2cccc(Oc3ccccc3)c2)NC(=O)NC1(O)C(F)(F)F (centres undefined),-1.76% (inactive),–
NC(c1csc(NC(=O)Nc2cccc(C(F)(F)F)c2)n1)C1CCCCC1 (centres undefined),–,8.2 µM (active)
CCOC(=O)c1c(NC(=S)SC)sc(C(=O)N2CCc3ccccc3C2)c1C,-2.33% (inactive),–
CCn1c(/C=C/c2ccc([N+](=O)[O-])o2)nc2ccccc2c1=O,–,2.59 µM (active)

SMILES,"activity, negative = less viability",Potency
CC(C)c1cc(C(=O)N(C)C2CCCN(Cc3ccccc3F)C2)n(C)n1 (centres undefined),-7.41% (inactive),–
Cc1nc2ccccc2c(=O)n1-c1ccc(NS(=O)(=O)c2ccc(F)cc2F)cc1,0.277% (inactive),–
COc1ccc(CCCc2nnc(SCc3nc4ccccc4c(=O)[nH]3)n2C)cc1,-18% (inactive),–
Cc1ccc(S(=O)(=O)N2CCCCC2)cc1NC(=O)CCNC(=O)c1ccccc1Cl,5.6% (inactive),–
Cc1sc2ncnc(SCC(=O)NC3CCS(=O)(=O)C3)c2c1C (centres undefined),-12.9% (inactive),–
O=S1(=O)CC(N2CCSCC2)CN1Cc1cn(Cc2cccc(Cl)c2)nn1 (centres undefined),18.5% (inactive),–
O=C(c1ccc(Oc2ccc(Cl)cc2)c([N+](=O)[O-])c1)N1CCCC1,-4.99% (inactive),–
CN1CCN(CCCCOc2cccc3ccccc23)CC1,-3.37% (inactive),–
CCCS(=O)(=O)NC(=O)C1(C)CCCN(C(=O)c2cc(C)on2)C1 (centres undefined),23.2% (inactive),–
COC(=O)c1ccc2c(c1)S(=O)(=O)NC2C (centres undefined),16.3% (inactive),–
Oc1c(Cl)cc(Cl)c(Cl)c1Cc1c(O)c(Cl)cc(Cl)c1Cl,–,5.8 µM (active)
O=C(Nc1ccccc1)c1nnsc1S(=O)(=O)c1ccc(Cl)cc1,–,20.6 µM (active)
CC(C)(C)Cc1c(C2CCCCC2)nc2ccc(Br)cn12,-24.8% (inactive),–
CN1CCN(CCCNC(=O)c2ccc(/C=C3\Oc4ccccc4N(Cc4ccc(Cl)cc4)C3=O)cc2)CC1,-9.12% (inactive),–
COc1cccc(CNC(=O)CN2C(=O)NC(Cc3ccccc3)(c3ccccc3)C2=O)c1 (centres undefined),4.29% (inactive),–
O=C1C=C(c2ccc(Cl)cc2)C(=O)N1Nc1ccccc1,–,23.1 µM (active)
Cc1ccc(-n2c(SCC(=O)N/N=C/C=C/c3ccccc3[N+](=O)[O-])nc3ccccc3c2=O)cc1,4.46% (inactive),–
CC(C)C[C@@H]1Cc2[nH][nH]c(=O)c2[C@H](CCc2ccccc2)O1,-14.8% (inactive),–
CCc1nc2c(OCCc3cccc(OC)c3)cccn2c1N(C)C(=O)c1ccc(C)cc1,-2.42% (inactive),–
Cn1c(CC(=O)NNC(=O)c2ccccc2F)nc2ccccc21,0.555% (inactive),–
CC1(C(=O)NS(=O)(=O)c2cccs2)CCN1C(=O)Cc1ccc(-c2ccccc2)cc1 (centres undefined),0.809% (inactive),–
CC(=O)Nc1ccc(S(=O)(=O)N(C)c2nc3ccccc3nc2Cl)cc1,-0.551% (inactive),–
Cc1cccc(C)c1NC(=O)N1CC(C)OC(C)C1 (centres undefined),2.26% (inactive),–
Cc1cc(NC(=O)CSc2nnnn2-c2ccc(F)cc2)no1,-1.26% (inactive),–
COc1ccc(NC(=S)NCc2cccs2)c(OC)c1,7.46% (inactive),–

SMILES,"activity, negative = less viability",Potency
Cc1cc(C)c2nc(N(CCN(C)C)C(=O)/C=C/c3cccs3)sc2c1,0.0633% (inactive),–
CCCCCc1c(C)nc(N2CCN(Cc3ccc4c(c3)OCO4)CC2)[nH]c1=O,2.77% (inactive),–
Cc1ccccc1C(OCC(O)CN1CCCCC1CCO)c1ccccc1 (centres undefined),-27.5% (inactive),–
O=C(Nc1ccc(Cl)cn1)c1ccccc1-c1ccccc1,6.68% (inactive),–
CC(=O)Nc1ccc(NC(=O)CCCNC(=O)c2ccc(Cl)cc2)cc1,7.73% (inactive),–
NC(=O)Cn1cc(/C=N\NS(=O)(=O)c2ccccc2)c2ccccc21,0.259% (inactive),–
COc1ccc(NC(=O)c2c(C)oc3c2CCCC3)cc1,0.683% (inactive),–
CC1(C(=O)NS(=O)(=O)C2CC2)CCCN(C(=O)CSc2ccccc2)C1 (centres undefined),22.9% (inactive),–
CC1(C(=O)NCc2ccc3c(c2)OCO3)CCN1C(=O)Cc1cccc2ccccc12 (centres undefined),0.53% (inactive),–
COc1cc([N+](=O)[O-])ccc1NC(=O)COC(=O)CCOc1ccc(C)cc1,–,20.6 µM (active)
CN(C)CCOc1ccc(Cl)cc1C(C)(C)C,-6.35% (inactive),–
CC1(C(=O)Nc2cccc3c2CCCC3)CCN1C(=O)C1(c2ccccc2)CC1 (centres undefined),-21.9% (inactive),–
O=C(Nc1nnc(S(=O)(=O)N2CCCCCC2)s1)c1cccc(Br)c1,–,23.1 µM (active)
COc1ccc(CNC(=O)[C@H](Cc2c[nH]c3ccccc23)NC(C)=O)cc1OC,12.4% (inactive),–
COc1cc2c(=O)n(C)c3ccccc3c2cc1OC,4.63% (inactive),–
Cc1ccc2sc(N(CCN(C)C)C(=O)/C=C/c3cccs3)nc2c1C,2.03% (inactive),–
NS(=O)(=O)c1ccc(NC(=O)CSc2nnc3c(n2)[nH]c2ccccc23)cc1,-10.4% (inactive),–
Cc1cccc(NS(=O)(=O)c2ccc(C)c(C(N)=O)c2)c1,4.32% (inactive),–
O=S1(=O)CC(N2CCN(CCO)CC2)CN1Cc1cn(Cc2ccc(Cl)cc2)nn1 (centres undefined),18.6% (inactive),–
Cc1cccc(NS(=O)(=O)c2ccc(-c3cnc(C4CC4)o3)cc2)c1,–,5.17 µM (active)
CCCCN1CC(N2CCN(Cc3cccc(C)c3)CC2)CS1(=O)=O (centres undefined),13.1% (inactive),–
Cc1cccc(-c2cnc(C(O)c3ccc4ccccc4c3)[nH]2)c1 (centres undefined),-10.5% (inactive),–
Cc1cc(C)c(NC(=O)C[N+](C)(C)CC(O)COc2cccc3ccccc23)c(C)c1 (centres undefined),–,18.4 µM (active)
O=C(NC(=O)c1ccccc1)Nc1ccccc1O,-9.01% (inactive),–
CCCNC(=O)C1(C)CCN(C(=O)c2ccccc2OC(F)(F)F)C1 (centres undefined),10.9% (inactive),–

SMILES,"activity, negative = less viability",Potency
Cc1ccc(O)c(CNc2nc3ccccc3[nH]2)c1,-12.6% (inactive),–
COc1ccc(C(C)C)cc1-c1ccc2nncn2c1,2.86% (inactive),–
Cc1nc2c(OCc3ccc(Cl)cc3)cccn2c1N(C)Cc1cccs1,–,16.4 µM (active)
COc1cc(/C=N/NC(=O)c2cc(-c3ccccc3C)nc3ccccc23)cc(OC)c1O,-6.84% (inactive),–
CC(NC(=S)Nc1ccccc1)C1COc2ccccc2O1 (centres undefined),-2.44% (inactive),–
OC(CNCC1CCCO1)Cn1c2ccc(Br)cc2c2cc(Br)ccc21 (centres undefined),–,20.6 µM (active)
CC(=O)Nc1cc(-c2ccccc2N(C)C)cn2c(-c3ccc(F)c(Cl)c3)cnc12,–,29.1 µM (active)
CCCCN1CC(C)(C)[C@H](CC(=O)Nc2ccc(Br)cc2)C1=O,15.3% (inactive),–
CC1(C)NC(=O)N(CC(=O)Nc2ccc(-c3ccccc3)cc2)C1=O,13.6% (inactive),–
Cc1nc2ccccn2c(=O)c1NC(=O)c1ccc(Br)o1,-0.505% (inactive),–
O=[N+]([O-])c1ccc(CN2CC(N3CCC(c4ccccc4)CC3)CS2(=O)=O)cc1 (centres undefined),2.9% (inactive),–
O=C(NC1CCCC1)C1CCN(C(=O)Nc2cccc(Cl)c2)CC1,3.08% (inactive),–
O=Cc1cn(CCOc2ccc(F)cc2)c2ccccc12,5.53% (inactive),–
O=C(Nc1nnc(S(=O)(=O)N2CCOCC2)s1)c1cccc(Br)c1,-28% (inactive),–
O=C(NC1CCCCC1)c1ccc(-c2ccc(Cl)cc2)o1,–,18.4 µM (active)
COc1ccc(C(C(=O)NC2CCCCC2)N(C(=O)CCl)c2ccccc2Cl)cc1 (centres undefined),–,18.4 µM (active)
Cc1c(C(=O)NCc2ccc(C#N)cc2)sc(=O)n1Cc1ccc(C(=O)N(C)C)cc1,5.36% (inactive),–
COc1ccc(-c2c(C)cc3oc(=O)cc(-c4ccccc4)c3c2C)cc1OC,7.56% (inactive),–
Cc1ccc(N/N=C2\COC(C)(C)CC2=O)cc1,-1.11% (inactive),–
COc1cccc(-n2cc(C(=O)O)c3ccccc3c2=O)c1,–,14.1 µM (active)
CS(=O)(=O)N(CC(O)Cn1c2ccccc2c2ccccc21)c1cccc2ccccc12 (centres undefined),–,18.4 µM (active)
Cc1cc(Br)cn2c(Cc3ccccc3C(F)(F)F)c(C3CCCCC3)nc12,22.8% (inactive),–
Cc1cccc(C=CC(=O)c2ccc(Cl)cc2)c1,-8.49% (inactive),–
O=C1NC[C@H](CCCCN2C[C@H](Cc3ccc(O)cc3)N(CCc3ccccc3)C(=O)C2=O)N(CCc2ccccc2)C1=O,3.97% (inactive),–
